Measured values published in PubChem BioAssay (NCI).
Where “and” joins values, the source holds several entries; their conditions need not be identical. Equal entries are not always repeated. This is part of a sample that, as a whole, favours compounds with a hit. Of some 83,000 tested, about 20% had one in any assay.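 Single-concentration screen, 48 h exposure, 96-well plates. Endpoint: percent growth. Below 10 = active.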 Calls of active or inactive are those of the source.

tested on: LOX IMVI melanoma; assay: NCI-60 one-dose screen, 48 h (100 = growth as untreated, 0 = no growth, -100 = all killed); settings: 10 µM unless noted

Compound	growth
C=CC(=O)N1CCN(c2ccc3nc4c(nc3c2C(F)(F)F)C(=O)c2ncccc2C4=O)CC1	-8.11% (active)
O=C(N/N=C/c1ccc(-c2cccc([N+](=O)[O-])c2)s1)c1[nH]c2ccc(Br)cc2c1-c1ccccc1	85.8% (inactive)
CCCCNc1ccc2c3c(cccc13)C(=O)N(NCC(O)COc1ccc3c(C)cc(=O)oc3c1)C2=O (stereo not given)	81.3% (inactive)
CC(=O)Nc1cccc(-n2c(COc3ccc(Br)cc3)nc3ccccc32)c1	91.8% (inactive) and 104% (inactive)
CC(=O)c1c2c(c3ccc4c5ccccc5ccc4n13)C(=O)c1ccccc1C2=O	64.5% (inactive)
CC1=NN(C2=NC(=O)C(CC(=O)Nc3ccccc3C(F)(F)F)S2)C(c2ccc(N(C)C)cc2)C1 (stereo not given)	46.3% (inactive)
Cc1ccc(C2CC(c3ccc(NC(=O)Nc4ccccc4)cc3)=NN2c2ccc(S(C)(=O)=O)cc2)cc1 (stereo not given)	-100% (active)
O=C(CSc1nc2sc3c(c2c(=O)n1-c1ccc(Cl)cc1)CCCC3)N/N=C/C=C/c1ccccc1	31.7% (inactive)
O=C(COc1ccc(/C=C2/C(=O)Nc3ccc(Cl)cc32)cc1)Nc1ccc(Br)cc1	-89.4% (active)
CC(C)(C)OC(=O)N1CCC2(CC1)Oc1ccccc1[C@H]1CC(c3ccc(Br)cc3)=NN12	54.2% (inactive)
N#Cc1c(-c2ccc(F)cc2)nc(SCc2ccc(F)cc2)nc1N1CCNCC1	-100% (active)
Cc1ccc(/C=C/C(=O)c2ccc(S(=O)(=O)NCCNc3nc(N(C)C)nc(N4CCOCC4)n3)cc2)cc1	42.1% (inactive)
ClC(Cn1ncc2c(Nc3cccc(Br)c3)nc(SCCN3CCOCC3)nc21)c1ccc(Br)cc1 (stereo not given)	-89.4% (active)
COc1ccc(N=Nc2c(N)nn3c(N)c(C#N)c(-c4ccccc4)nc23)cc1	54.9% (inactive)
Cc1cccc(-c2ccccc2Oc2ccc3nnc(Cl)n3n2)c1	93.7% (inactive)
CCN1CCN(Cc2ccc(C(=O)Nc3cccc(Nc4ccc5c(OC)cccc5n4)c3)cc2C(F)(F)F)CC1	-92.1% (active)
N#CCc1nnc(NC(=O)c2ccc(-n3c(=O)[nH]c4ccccc4c3=O)cc2)s1	90.5% (inactive)
COc1cc(NC(=O)CSc2nnc(-c3ccc(-c4nc5ccc(Cl)cc5[nH]4)cc3)o2)cc(OC)c1OC	32.2% (inactive)

Compound	growth
c1n[nH]cc1-c1nc2ccc3cn[nH]c3c2c2c1CCCC2	69.9% (inactive)
Cc1ccccc1NC(=O)c1cccc(NC(=O)CCl)c1	-47.5% (active)
COc1ccc(-c2cc(-c3cc(OC)c(OC)c(OC)c3)[nH]c(=O)c2C#N)cc1	40.2% (inactive)
O=C(CSc1nc2c(c(=O)[nH]1)CCCC2)Nc1ccccc1C(=O)O	101% (inactive)
N/C(=N\c1nc2ccccc2s1)NC(=O)Nc1ccccc1[N+](=O)[O-]	10% (inactive)
FC(F)(F)c1cc2c(Cl)ncnc2n1CCN1CCOCC1	-12.7% (active)
O=C(NNC(=O)c1ccc(OCc2nc3ccc(Cl)cc3[nH]2)cc1)Nc1ccc(Cl)c(Cl)c1	40% (inactive)
Clc1ccc(-c2nc3c4c(-c5ccccc5)c(-c5ccccc5)n(Cc5ccccc5)c4ncn3n2)cc1	11.9% (inactive)
COc1c(B(O)O)cc(F)cc1-c1nc2c(F)cc3[nH]ncc3c2c2c1CCCC2	-16.6% (active)
C/C(=N\Nc1ccc(C(=O)O)cc1)c1cnn(-c2cc(=O)[nH]c3ccc(C)cc23)c1C	94.9% (inactive)
O=C1Nc2cc(-c3ccc(NS(=O)(=O)c4ccc([N+](=O)[O-])cc4)cc3)ccc2/C1=C/c1ccc[nH]1	-20.6% (active)
COc1ccc(NC(=O)CSc2nnc(-c3ccc(-c4nc5ccc(Cl)cc5[nH]4)cc3)o2)cc1	-33.3% (active)
COc1ccc2[nH]c(O)c(N=Nc3nc(-c4ccc(C#N)cc4)cs3)c2c1	37.6% (inactive)
COc1ccc(-c2nc3ccc(-c4nnc(SCC(=O)Nc5ccc(/C(C)=N\O)cc5)o4)cc3[nH]2)cc1	33.8% (inactive)
CCCCCCCCCCCCCCCCCC(=O)Nc1ccc(OC)cc1	95.9% (inactive)
CCN1C(=O)N(CC)C2NNC(Sc3c(C(=O)O)c4ccccc4n(CCC(C)C)c3=O)=NC21 (stereo not given)	-41.7% (active)
COc1ccc(/C=C/c2nc3ccccc3n3c(-c4cccc([N+](=O)[O-])c4)nnc23)cc1	-77.3% (active)
